PubChem BioAssay (EPA / NIEHS)
Inconclusive results are not listed. Where a structure was tested more than once in an assay, its records may differ in their call. Active and inactive are the calls of the source. The calls were made as follows, unless noted: active = hit-call score of the fitted dose curve at least 0.9, where 1 is the maximum; inactive = score below 0.9.

Legend:
[1] = read-out: Monokine induced gamma interferon (MIG), CXCL9 (gene 4283); experiment: BSK_3C_MIG: BioMAP Diversity Plus: 3C Assay for Monokine induced gamma interferon (MIG) Biomarker Activity (AID 2283021); conditions: primary human endothelial cells (HUVEC); actives raise or lower the signal;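 as to AC50: MIG protein level measured by immunoassay in the treated endothelial cultures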
Summary of the method: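 Primary human umbilical vein endothelial cells in the 3C system were exposed to chemical for 24 h, after which MIG was quantified by ELISA. Activity was fitted bidirectionally against DMSO as negative control and baseline.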

[2] = target: human Vitamin D Receptor (VDR), VDR (gene 7421) (UniProt P11473); experiment: ATG_VDR_TRANS: Attagene TRANS-FACTORIAL HepG2 Assay for human Vitamin D Receptor (VDR) (AID 2283022; active = hit-call score of the fitted dose curve at least 0.9, where 1 is the maximum)
Chain of human Vitamin D Receptor (VDR), VDR (gene 7421) (P11473 whole entry, looked up, the tested form may be a part): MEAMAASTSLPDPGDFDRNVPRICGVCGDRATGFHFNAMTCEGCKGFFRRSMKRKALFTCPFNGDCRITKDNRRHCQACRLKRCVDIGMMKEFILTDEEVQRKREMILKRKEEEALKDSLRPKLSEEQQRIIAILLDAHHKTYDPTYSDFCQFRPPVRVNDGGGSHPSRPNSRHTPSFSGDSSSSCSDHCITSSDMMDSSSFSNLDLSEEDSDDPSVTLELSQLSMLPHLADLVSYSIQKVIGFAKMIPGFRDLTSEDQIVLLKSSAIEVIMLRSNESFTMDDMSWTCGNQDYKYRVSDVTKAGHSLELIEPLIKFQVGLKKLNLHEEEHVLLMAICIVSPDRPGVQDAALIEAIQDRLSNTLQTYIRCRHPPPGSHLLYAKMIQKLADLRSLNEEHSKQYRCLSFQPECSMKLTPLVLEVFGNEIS
Summary of the method: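 Transactivation by an exogenous VDR-Gal4 chimera in transiently transfected HepG2 cells was measured as reporter transcript level 24 hours after chemical treatment. RT-PCR products were analysed by capillary electrophoresis and fitted in the positive direction relative to DMSO.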

[3] = BSK_3C_SRB: Viability Assessment in the BioMAP Diversity Plus: 3C Assay (AID 2283023); conditions: primary human endothelial cells (HUVEC);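 also: fitted both ways against DMSO so a hit may be signal rise or drop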
Summary of the method: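 Cytotoxicity readout in parallel HUVEC 3C cultures: after 24 h compound exposure, cells fixed with 10% TCA, stained with 0.1% SRB and read at 560 nm. Gain or loss relative to DMSO fitted.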

[4] = read-out: Matrix Metallopeptidase 1 (MMP1), MMP1 (gene 4312); experiment: BSK_BE3C_MMP1: BioMAP Diversity Plus: BE3C Assay for Matrix Metallopeptidase 1 (MMP1) Biomarker Activity (AID 2283024); conditions: primary human bronchial epithelial cells; actives raise or lower the signal
Summary of the method: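 Primary human bronchial epithelial cells were dosed with test chemicals, and MMP1 levels were measured by ELISA 24 h later. Data were fitted bidirectionally against DMSO as the negative control and activity baseline.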

[5] = BSK_3C_Vis: BioMAP Diversity Plus: 3C Assay for Morphology Visualization (AID 2283025); conditions: primary human endothelial cells (HUVEC);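 also: fitted both ways so gain or loss versus DMSO counts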
Summary of the method: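 Human umbilical vein endothelial cells in the 3C system were imaged by light microscopy 24 h after chemical dosing to record cell morphology. Activity was fitted bidirectionally against DMSO as negative control and baseline; the endpoint serves as a background control.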

[6] = read-out: Pselectin, SELP (gene 6403); experiment: BSK_4H_Pselectin: BioMAP Diversity Plus: 4H Assay for Pselectin Biomarker Activity (AID 2283026); conditions: primary human endothelial cells (HUVEC); actives raise or lower the signal
Summary of the method: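 Primary human umbilical vein endothelial cells were exposed to test chemical for 24 h, then cell-surface P-selectin was quantified by ELISA. Activity was fitted bidirectionally against DMSO as negative control and baseline.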

[7] = BSK_4H_SRB: Viability Assessment in the BioMAP Diversity Plus: 4H Assay (AID 2283027); conditions: primary human endothelial cells (HUVEC);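 also: cells exposed to compound for 24 h before staining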;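 as to AC50: curves fitted both ways versus DMSO so AC50 may be loss or gain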
Summary of the method: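 Human umbilical vein endothelial cells were dosed with chemical and, after 24 h, fixed with 10% TCA, stained with 0.1% sulforhodamine B, and read at 560 nm to give total protein as a cytotoxicity measure. Bidirectional fitting relative to DMSO control.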

[8] = read-out: Urokinase-type plasminogen activator receptor (uPAR), PLAUR (gene 5329); experiment: BSK_4H_uPAR: BioMAP Diversity Plus: 4H Assay for Urokinase-type plasminogen activator receptor (uPAR) Biomarker Activity (AID 2283030); conditions: primary human endothelial cells (HUVEC); actives raise or lower the signal
Summary of the method: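 uPAR level read by ELISA on HUVEC cultures (BioMAP 4H) 24 h post-dosing, analyzed for gain or loss relative to DMSO. Parallel SRB staining assessed overt cytotoxicity.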

[9] = read-out: Vascular endothelial growth factor receptor 2 (Homo sapiens) (UniProt P35968); experiment: BSK_4H_VEGFRII: BioMAP Diversity Plus: 4H Assay for Vascular endothelial growth factor receptor 2 (VEGFR2) Biomarker Activity (AID 2283031); conditions: primary human endothelial cells (HUVEC); actives raise or lower the signal;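 as to AC50: cell-surface VEGFR2 protein level quantified by ELISA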
Summary of the method: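 Measured by ELISA after 24 h of compound treatment: VEGFR2 on primary human umbilical vein endothelial cells, fitted in both directions relative to DMSO. Parallel cultures received SRB staining (560 nm) for overt cytotoxicity.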

[10] = read-out: Human Leukocyte Antigen - DR isotype (HLADR), HLA-DRA (gene 3122); experiment: BSK_BE3C_HLADR: BioMAP Diversity Plus: BE3C Assay for Human Leukocyte Antigen - DR isotype (HLADR) Biomarker Activity (AID 2283032); conditions: primary human bronchial epithelial cells; actives raise or lower the signal
Summary of the method: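 Human primary bronchial epithelial cells in the BE3C system were exposed to chemicals for 24 h, after which HLA-DR levels were quantified by ELISA. Activity was fitted bidirectionally, gain or loss of signal, against DMSO as negative control and baseline.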

[11] = read-out: Vascular cell adhesion molecule 1 (VCAM1), VCAM1 (gene 7412); experiment: BSK_4H_VCAM1: BioMAP Diversity Plus: 4H Assay for Vascular cell adhesion molecule 1 (VCAM1) Biomarker Activity (AID 2283033); conditions: primary human endothelial cells (HUVEC); actives raise or lower the signal
Summary of the method: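 Primary human umbilical vein endothelial cells were exposed to chemicals for 24 h, after which VCAM-1 was quantified by ELISA. Responses were fitted bidirectionally against DMSO as negative control and activity baseline.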

[12] = read-out: Interferon-gamma inducible Protein 10 (IP10), CXCL10 (gene 3627); experiment: BSK_BE3C_IP10: BioMAP Diversity Plus: BE3C Assay for Interferon-gamma inducible Protein 10 (IP10) Biomarker Activity (AID 2283034); conditions: primary human bronchial epithelial cells; actives raise or lower the signal
Summary of the method: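 Human primary bronchial epithelial cells were exposed to chemicals for 24 hours, after which IP-10 levels were measured by ELISA. Data were fitted bidirectionally against DMSO, which served as the negative control and activity baseline.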

[13] = read-out: Monokine induced gamma interferon (MIG), CXCL9 (gene 4283); experiment: BSK_BE3C_MIG: BioMAP Diversity Plus: BE3C Assay for Monokine induced gamma interferon (MIG) Biomarker Activity (AID 2283035); conditions: primary human bronchial epithelial cells; actives raise or lower the signal
Summary of the method: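 ELISA read-out of MIG in human lung bronchial epithelial primary cultures, 24 h post-dosing. Bidirectional curve fit vs DMSO baseline.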

[14] = read-out: Transforming growth factor beta 1 (TGFb1), TGFB1 (gene 7040); experiment: BSK_BE3C_TGFb1: BioMAP Diversity Plus: BE3C Assay for Transforming growth factor beta 1 (TGFb1) Biomarker Activity (AID 2283036); conditions: primary human bronchial epithelial cells; actives raise or lower the signal
Summary of the method: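 Human primary bronchial epithelial cells (BE3C system) were dosed with chemical and TGF-b1 levels measured by ELISA at 24 h. Activity was fitted bidirectionally relative to DMSO negative control as baseline.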

[15] = read-out: Plasminogen activator inhibitor-1 (PAI1), SERPINE1 (gene 5054); experiment: BSK_BE3C_PAI1: BioMAP Diversity Plus: BE3C Assay for Plasminogen activator inhibitor-1 (PAI1) Biomarker Activity (AID 2283037); conditions: primary human bronchial epithelial cells; actives raise or lower the signal
Summary of the method: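 Human primary bronchial epithelial cells were exposed to chemical for 24 h, then PAI-1 was quantified by ELISA. Activity was fitted bidirectionally relative to the DMSO negative control baseline.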

[16] = read-out: urokinase plasminogen activator (uPA), PLAU (gene 5328); experiment: BSK_BE3C_uPA: BioMAP Diversity Plus: BE3C Assay for urokinase plasminogen activator (uPA) Biomarker Activity (AID 2283038); conditions: primary human bronchial epithelial cells; actives raise or lower the signal;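 also: uPA protein level quantified by ELISA in cell cultures; uPA read one day after compound addition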
Summary of the method: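 ELISA for uPA on human primary bronchial epithelial cultures 24 h post-treatment, gain or loss against DMSO. Parallel SRB staining (0.1% after 10% TCA fixation, 560 nm) assessed overt cytotoxicity.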

[17] = read-out: Urokinase-type plasminogen activator receptor (uPAR), PLAUR (gene 5329); experiment: BSK_BE3C_uPAR: BioMAP Diversity Plus: BE3C Assay for Urokinase-type plasminogen activator receptor (uPAR) Biomarker Activity (AID 2283039); conditions: primary human bronchial epithelial cells; actives raise or lower the signal;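 also: uPAR protein level measured by ELISA on the cells; cells exposed to compound for one day before measurement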
Summary of the method: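 Primary human bronchial epithelial cells were dosed with chemical and harvested 24 h later; uPAR was quantified by ELISA. Activity was fitted bidirectionally against DMSO as negative control and baseline.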

[18] = read-out: Interleukin-6 (IL6), IL6 (gene 3569); experiment: BSK_CASM3C_IL6: BioMAP Diversity Plus: CASM3C Assay for Interleukin-6 (IL6) Biomarker Activity for (AID 2283040); conditions: primary human coronary artery smooth muscle cells; actives raise or lower the signal
[19] = BSK_BE3C_SRB: Viability Assessment in the BioMAP Diversity Plus: BE3C Assay (AID 2283028); conditions: primary human bronchial epithelial cells;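 as to AC50: fitted both ways so AC50 may mark signal gain or loss versus DMSO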
Summary of the method: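 Cytotoxicity read-out: SRB (0.1%) staining of TCA-fixed (10%) human lung bronchial epithelial cells, absorbance 560 nm, 24 h post-dosing. Curves fitted both directions relative to DMSO.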

[20] = read-out: Thrombomodulin, THBD (gene 7056); experiment: BSK_3C_Thrombomodulin: BioMAP Diversity Plus: 3C Assay for Thrombomodulin Biomarker Activity (AID 2283029); conditions: primary human endothelial cells (HUVEC); actives raise or lower the signal
Summary of the method: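 Primary human umbilical vein endothelial cells (3C system) were exposed to chemical for 24 h, then thrombomodulin levels were measured by ELISA. Activity was fitted bidirectionally against the DMSO negative control as baseline.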

Measured: AC50

OC(c1ccc(Cl)cc1)(c1ccc(Cl)cc1)C(Cl)(Cl)Cl
active: [1] 30.3 µM | [3] 21.2 µM | [4] 34.1 µM | [5] 16.3 µM | [6] 17.3 µM | [7] 28.6 µM | [8] 31.4 µM | [9] 20 µM | [10] 11.5 µM | [11] 28.3 µM | [12] 12.2 µM | [13] 14.5 µM | [14] 31.2 µM | [15] 13.9 µM
inactive: [2] | [16] | [17] | [18]

N#Cc1c[nH]cc1-c1cccc2c1OC(F)(F)O2
active: [3] 11.6 µM | [5] 11.2 µM | [6] 11.7 µM | [7] 6.27 µM | [8] 14.7 µM | [11] 20 µM
not listed: [2]
inactive: all other assays above

COC(=O)c1c(C(F)F)nc(C(F)(F)F)c(C2=NCCS2)c1CC(C)C
active: [3] 33.3 µM | [7] 36.5 µM | [8] 33.9 µM | [10] 3.97 µM | [11] 20 µM | [15] 3.97 µM
not listed: [5] | [12] | [19] | [20]
inactive: all other assays above

CC(C)Nc1nc(Cl)nc(NC(C)C)n1
not listed: [19]
inactive: all other assays above

O=C(O)c1c(Cl)ccc2cc(Cl)cnc12
not listed: [2] | [12]
inactive: all other assays above

CCNC(=O)NC(=O)C(C#N)=NOC
active: [18] 6.13 µM
not listed: [2] | [9] | [12] | [20]
inactive: all other assays above

CC(C)=CC1C(C(=O)OCc2coc(Cc3ccccc3)c2)C1(C)C (stereo not drawn)
active: [3] 13.7 µM | [5] 9.8 µM | [19] 10.8 µM | [11] 4.5 µM
not listed: [2] | [12]
inactive: all other assays above

COCC(C)N(C(=O)CCl)c1c(C)csc1C (stereo not drawn)
active: [6] 14.6 µM
inactive: [1] | [2] | [3] | [4] | [6] | [7] | [8] | [9] | [10] | [11] | [13] | [14] | [15] | [16] | [17] | [18]

COCc1cnc(C2=NC(C)(C(C)C)C(=O)N2)c(C(=O)O)c1 (stereo not drawn)
not listed: [5] | [12] | [19] | [20]
inactive: all other assays above

CC1(C)C(C=C(Cl)Cl)C1C(=O)OC(C#N)c1cccc(Oc2ccccc2)c1 (stereo not drawn)
active: [3] 8.06 µM | [7] 14 µM
not listed: [2] | [12] | [20]
inactive: all other assays above

CC(C)N1C(=O)c2ccccc2NS1(=O)=O
not listed: [5] | [12] | [14] | [20]
inactive: all other assays above

COP(=S)(OC)SCn1nnc2ccccc2c1=O
active: [6] 35.1 µM
not listed: [2] | [5] | [12] | [20]
inactive: all other assays above

CO/N=C(/C1=NOCCO1)c1ccccc1Oc1ncnc(Oc2ccccc2Cl)c1F
active: [3] 13.4 µM | [5] 20 µM | [7] 8.6 µM | [8] 15.5 µM | [10] 11.1 µM
not listed: [2] | [19] | [20]
inactive: all other assays above
